# Assay results reported in PubChem BioAssay (EPA / NIEHS).
# Records with an inconclusive call do not appear. Calls of active or inactive are those of the source. The calls were made as follows: active = hit-call score of the fitted dose curve at least 0.9, where 1 is the maximum; inconclusive = response in the unintended direction; inactive = score below 0.9.
# Read-out: sulfotransferase (SULT2A), SULT2A1 (gene 6822)
# Assay: CLD_SULT2A_6hr: CellzDirect (CLD) Gene Expression Assay for sulfotransferase (SULT2A) at 6 hours (AID 2283669);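 also: hits raise transcript level above the DMSO vehicle baseline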
# Protocol: CLD_6hr is a cell-based, multiplexed-readout assay that uses hepatocyte, a human liver primary cell, with measurements taken at 6 hours after chemical dosing in a 96-well plate.CLD_SULT2A_6hr is one of 16 assay component(s) measured or calculated from the CLD_6hr assay. It is designed to make measurements of mRNA induction, a form of inducible reporter, as detected with chemiluminescence signals by Quantitative Nuclease Protection Assay (qNPA) technology.Data from the assay component CLD_SULT2A_6hr was analyzed at the endpoint, CLD_SULT2A_6hr, in the positive analysis fitting direction relative to DMSO as the negative control and baseline of activity. Using a type of inducible reporter, gain-of-signal activity can be used to understand changes in the reporter gene as they relate to the gene SULT2A1. Furthermore, this assay endpoint can be referred to as a primary readout. To generalize the intended target to other relatable targets, this assay endpoint is annotated to the transferase intended target family, where subfamily is sulfotransferase.
# Human hepatocyte cultures were treated daily for two consecutive days with fresh dosing solutions containing appropriate concentrations of the 320 ToxCast chemicals (chemical identities were blinded to CellzDirect and other ToxCast collaborators), vehicle control (0.2% DMSO), and positive control inducers as summarized in Table 1. Due to the large number of treatment groups and chemicals examined, the ToxCast chemicals were divided into two groups (spanning two independent cultures of hepatocytes from separate donor preparations (Hu778: ToxCast plates 1 and 2; Hu776: ToxCast plates 3 and 4). Each preparation of human hepatocyte cultures was treated with respective vehicle control, medium only control, set of six positive controls/reference chemicals for the five hepatic receptor pathways, and a subset of eight of the ToxCast chemicals (indoxacarb, pyrithiobac-sodium, norflurazon, cyhalofop-butyl, methomyl, thiram, acetochlor, and propiconazole). These replicate data, coupled with internal replicates designed within the blinded ToxCast chemical library, provided additional data to evaluate interindividual differences between hepatocyte preparations and their potential impact on chemical profiles.Cell morphology and integrity were evaluated using phase-contrast microscopy as an indicator of hepatocyte cell health (Tyson & Green, 1987). Cultures for each treatment group (i.e., media, vehicle [0.2% DMSO], positive control inducers [multiple concentrations], and the ToxCast chemicals [multiple concentrations]) were observed and cell morphology was assessed relative to vehicle control cultures at each harvest time point (0, 6, 24, or 48 h). […] Images were evaluated at the conclusion of the study to assess changes in cell integrity and account for the effects of chemical exposure on uncharacteristic changes in concentration-dependent gene expression profiles. The results from these determinations of apparent cytotoxicity were annotated (yes/no) alongside the corresponding qNPA data for reference.At the conclusion of each treatment period, hepatocyte cultures (96-well) were washed with 1 volume of HBSS, lysed by addition of 25 ul ArrayPlate lysis buffer (HTG, Tucson, AZ), and 70 ul/well of Denaturation Oil, denatured by incubation at 95C for 10 min, and frozen at approximately -70C until analysis by nuclease protection assay (qNPA) (Roberts et al., 2007). For qNPA analysis, cell lysates were thawed at 50C for approximately 30 min, qNPA probes were added, and samples were incubated at 95C for 10 min to begin the detection process by denaturing the target RNA, dissociating the duplexes and secondary structure hybridization. At the conclusion of the hybridization period, S1 nuclease reagent was added to each sample to digest all nonprotected nucleotides at 50C for 60-90 min. […]
row,Compound,outcome
1,CCOc1cc(C(C)(C)C)ccc1C1COC(c2c(F)cccc2F)=N1 (stereo not given),inactive
2,OC(c1ccc(Cl)cc1)(c1ccc(Cl)cc1)C(Cl)(Cl)Cl,inactive
3,CC(C)NC(=O)N1CC(=O)N(c2cc(Cl)cc(Cl)c2)C1=O,inactive
4,N#Cc1c(Cl)cccc1Cl,inactive
5,COC(=O)NC(=S)Nc1ccccc1NC(=S)NC(=O)OC,inactive
6,CCOP(=S)(OCC)Oc1nc(Cl)n(C(C)C)n1,inactive
7,CC1(C)CON(Cc2ccccc2Cl)C1=O,inactive
8,COCc1cnc(C2=NC(C)(C(C)C)C(=O)N2)c(C(=O)O)c1 (stereo not given),inactive
9,CCSC(=O)N1CCCCCC1,inactive
10,O=C(O)c1c(Cl)ccc2cc(Cl)cnc12,inactive
11,COC(=O)NS(=O)(=O)c1ccc(N)cc1,inactive
12,C=C(C)CN(CC)c1c([N+](=O)[O-])cc(C(F)(F)F)cc1[N+](=O)[O-],inactive
13,CCCCC(C#N)(Cn1cncn1)c1ccc(Cl)cc1 (stereo not given),inactive
14,CCNP(=S)(OC)O/C(C)=C/C(=O)OC(C)C (stereo not given),inactive
15,CO/N=C(/C1=NOCCO1)c1ccccc1Oc1ncnc(Oc2ccccc2Cl)c1F,inactive
16,CCN(CC)c1nc(C)cc(OP(=S)(OC)OC)n1,inactive
17,O=P(O)(O)CCCl,inactive
18,CSC(=O)c1c(C(F)F)nc(C(F)(F)F)c(C(=O)SC)c1CC(C)C,inactive
19,CCN(CC)C(=O)C(C)Oc1cccc2ccccc12 (stereo not given),inactive
20,CC(C)(C)C(=O)C(Oc1ccc(Cl)cc1)n1cncn1 (stereo not given),inactive

row,Compound,outcome
1,CNC(=O)Oc1cccc2ccccc12,inactive
2,Cc1cc(C)nc(Nc2ccccc2)n1,inactive
3,COc1cc(OC)nc(NC(=O)NS(=O)(=O)c2ncccc2OCC(F)(F)F)n1,inactive
4,CC1(C)CCC(=Cc2ccc(Cl)cc2)C1(O)Cn1cncn1 (stereo not given),inactive
5,COCC(=O)N(c1c(C)cccc1C)C(C)C(=O)OC (stereo not given),inactive
6,CCOc1nc(F)cc2nc(S(=O)(=O)Nc3c(Cl)cccc3Cl)nn12,inactive
7,Clc1cccc(C(Cl)(Cl)Cl)n1,inactive
8,COP(=O)(OC)O/C(C)=C/C(=O)N(C)C,inactive
9,CCC(C)n1c(=O)[nH]c(C)c(Br)c1=O (stereo not given),inactive
10,CCOP(=O)(OCC)Oc1nc(Cl)c(Cl)cc1Cl,inactive
11,COC(=O)N(C(=O)N1CO[C@@]2(C(=O)OC)Cc3cc(Cl)ccc3C2=N1)c1ccc(OC(F)(F)F)cc1,inactive
12,Cc1cnc(C2=NC(C)(C(C)C)C(=O)N2)c(C(=O)O)c1 (stereo not given),inactive
13,O=c1n(Cl)c(=O)n(Cl)c(=O)n1Cl,inactive
14,COC(=O)c1c(C(F)F)nc(C(F)(F)F)c(C2=NCCS2)c1CC(C)C,inactive
15,CC1(C)C(C=C(Cl)Cl)C1C(=O)OC(C#N)c1cccc(Oc2ccccc2)c1 (stereo not given),inactive
16,Cc1nc(N(C)C)nc(OC(=O)N(C)C)c1C,inactive
17,COc1ccc(-c2ccccc2)cc1NNC(=O)OC(C)C,inactive
18,COCC(C)N(C(=O)CCl)c1c(C)csc1C (stereo not given),inactive
19,N#CN=C1SCCN1Cc1ccc(Cl)nc1,inactive
20,C=CCOC(=O)C(C)(C)OC(=O)c1cc(-n2c(=O)cc(C(F)(F)F)n(C)c2=O)ccc1Cl,inactive
